Measured values taken from PubChem BioAssay AID1159580 (chemical genetic matrix, 2015).
The campaign covered roughly 5,500 compounds. About 2,000 (36%) were called active. About 18% were inconclusive and are not listed. No stated cut-off is given here; in the data, active means normalized growth mostly below about 0.91 (no sharp cut-off); inconclusive means no clear call, values can overlap the other calls; inactive means mostly above about 0.92. This is one part of the list.

Test: chemical genetic growth profiling, strain panel (AID 1159580);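 further: tested at 20 µM; growth read once vehicle control cultures reached saturation at 30 °C; 1 = growth at the plate median or of vehicle wells; lower values mean less growth of the strain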
Conditions: growth OD

Measured: normalized growth

C/C=C(/C)C(=O)O[C@@H]1[C@H](OC(C)=O)[C@@]2(CO)C(CC1(C)C)C1=CCC3[C@@]4(C)CC[C@H](O[C@@H]5O[C@H](C(=O)O)[C@@H](O[C@@H]6O[C@H](CO)[C@@H](O)[C@H](O)[C@H]6O)[C@H](O)[C@H]5O[C@@H]5O[C@H](CO)[C@@H](O)[C@H](O)[C@H]5O)[C@](C)(CO)C4CC[C@@]3(C)[C@]1(C)C[C@H]2O (some centres not stated)
inactive: S. cerevisiae deletion strains, locus YKL009W, strain mrt4, active compounds read low 1.06 | S. cerevisiae deletion strains, locus YKL068W, active compounds read low 1.01 | S. cerevisiae deletion strains, locus YKL085W, strain MDH1 (second series), active compounds read low 1.06 | S. cerevisiae deletion strains, locus YKL085W, strain MDH1, active compounds read low 1.06 | S. cerevisiae deletion strains, locus YKL160W, strain elf1, active compounds read low 1.02 | S. cerevisiae deletion strains, locus YKR001C, strain vps1, active compounds read low 1.01 | S. cerevisiae deletion strains, locus YKR026C, strain gcn3, active compounds read low 0.99 | S. cerevisiae deletion strains, locus YKR091W, strain srl3, active compounds read low 0.99 | S. cerevisiae deletion strains, locus YLL001W, strain dnm1, active compounds read low 1.01 | S. cerevisiae deletion strains, locus YLL026W, active compounds read low 0.988 | S. cerevisiae deletion strains, locus YLL041C, strain sdh2, active compounds read low 0.983 | S. cerevisiae deletion strains, locus YLR027C, strain aat2, active compounds read low 0.996 | S. cerevisiae deletion strains, locus YLR039C, strain RIC1, active compounds read low 1.04 | S. cerevisiae deletion strains, locus YLR058C, strain SHM2, active compounds read low 1.01 | S. cerevisiae deletion strains, locus YLR102C, strain apc9, active compounds read low 1.02 | S. cerevisiae deletion strains, locus YLR113W, strain HOG1, active compounds read low 0.967 | S. cerevisiae deletion strains, locus YLR221C, strain rsa3, active compounds read low 1 | S. cerevisiae deletion strains, locus YLR258W, strain gsy2, active compounds read low 0.981 | S. cerevisiae deletion strains, locus YLR262C, strain YPT6 (second series), active compounds read low 1.01 | S. cerevisiae deletion strains, locus YLR262C, strain YPT6, active compounds read low 1.08 | S. cerevisiae deletion strains, locus YLR268W, strain sec22, active compounds read low 1.04 | S. cerevisiae deletion strains, locus YLR320W, strain mms22, active compounds read low 0.973 | S. cerevisiae deletion strains, locus YLR330W, strain CHS5, active compounds read low 1.01 | S. cerevisiae deletion strains, locus YLR342W, strain FKS1 (second series), active compounds read low 1.05 | S. cerevisiae deletion strains, locus YLR342W, strain FKS1, active compounds read low 0.988 | S. cerevisiae deletion strains, locus YLR357W, strain rsc2, active compounds read low 0.984 | S. cerevisiae deletion strains, locus YLR370C, strain arc18, active compounds read low 0.992 | S. cerevisiae deletion strains, locus YLR371W, strain rom2, active compounds read low 1.03 | S. cerevisiae deletion strains, locus YLR384C, strain iki3, active compounds read low 1 | S. cerevisiae deletion strains, locus YLR418C, strain cdc73, active compounds read low 1 | S. cerevisiae deletion strains, locus YML016C, strain PPZ1, active compounds read low 1.01 | S. cerevisiae deletion strains, locus YML032C, strain rad52, active compounds read low 1.03 | S. cerevisiae deletion strains, locus YML120C, strain ndi1, active compounds read low 1.01 | S. cerevisiae deletion strains, locus YML124C, strain tub3, active compounds read low 1.02 | S. cerevisiae deletion strains, locus YMR058W, strain fet3, active compounds read low 0.99 | S. cerevisiae deletion strains, locus YMR078C, strain ctf18, active compounds read low 1.02 | S. cerevisiae deletion strains, locus YMR125W, strain sto1, active compounds read low 0.959 | S. cerevisiae deletion strains, locus YMR129W, active compounds read low 0.979 | S. cerevisiae deletion strains, locus YMR205C, strain PFK2, active compounds read low 0.925 | S. cerevisiae deletion strains, locus YMR223W, strain ubp8, active compounds read low 1.02 | S. cerevisiae deletion strains, locus YMR231W, strain pep5, active compounds read low 0.973 | S. cerevisiae deletion strains, locus YMR307W, strain GAS1, active compounds read low 1.08 | S. cerevisiae deletion strains, locus YNL067W, strain RPL9B, active compounds read low 1.02 | S. cerevisiae deletion strains, locus YNL071W, strain lat1, active compounds read low 1 | S. cerevisiae deletion strains, locus YNL183C, strain NPR1, active compounds read low 0.969 | S. cerevisiae deletion strains, locus YNL209W, strain ssb2, active compounds read low 0.988 | S. cerevisiae deletion strains, locus YNL233W, strain BNI4, active compounds read low 1.01 | S. cerevisiae deletion strains, locus YNL248C, strain rpa49, active compounds read low 1.02 | S. cerevisiae deletion strains, locus YNL250W, strain rad50, active compounds read low 1.04 | S. cerevisiae deletion strains, locus YNL271C, strain bni1, active compounds read low 1.03 | S. cerevisiae deletion strains, locus YNL298W, strain CLA4, active compounds read low 1.01 | S. cerevisiae deletion strains, locus YNL307C, strain MCK1, active compounds read low 1.03 | S. cerevisiae deletion strains, locus YNL322C, strain KRE1 (second series), active compounds read low 0.983 | S. cerevisiae deletion strains, locus YNL322C, strain KRE1, active compounds read low 1.01 | S. cerevisiae deletion strains, locus YNR049C, strain mso1, active compounds read low 0.982 | S. cerevisiae deletion strains, locus YNR052C, strain pop2, active compounds read low 1.02 | S. cerevisiae deletion strains, locus YOL006C, strain TOP1, active compounds read low 0.991 | S. cerevisiae deletion strains, locus YOL012C, strain htz1 1.42 | S. cerevisiae deletion strains, locus YOL147C, strain pex11, active compounds read low 1.02 | S. cerevisiae deletion strains, locus YOR001W, strain rrp6, active compounds read low 0.992 | S. cerevisiae deletion strains, locus YOR061W, strain CKA2, active compounds read low 1.01 | S. cerevisiae deletion strains, locus YOR069W, strain VPS5, active compounds read low 1 | S. cerevisiae deletion strains, locus YOR070C, strain gyp1, active compounds read low 1 | S. cerevisiae deletion strains, locus YOR080W, strain dia2, active compounds read low 0.968 | S. cerevisiae deletion strains, locus YOR083W, strain WHI5, active compounds read low 1.02 | S. cerevisiae deletion strains, locus YOR106W, strain vam3, active compounds read low 1.01 | S. cerevisiae deletion strains, locus YOR136W, strain idh2, active compounds read low 1.02 | S. cerevisiae deletion strains, locus YOR144C, strain elg1, active compounds read low 1.02 | S. cerevisiae deletion strains, locus YOR184W, strain ser1, active compounds read low 1.02 | S. cerevisiae deletion strains, locus YOR231W, strain MKK1, active compounds read low 0.967 | S. cerevisiae deletion strains, locus YOR265W, strain rbl2, active compounds read low 0.993 | S. cerevisiae deletion strains, locus YOR270C, strain vph1, active compounds read low 0.883 | S. cerevisiae deletion strains, locus YOR290C, strain snf2, active compounds read low 0.966 | S. cerevisiae deletion strains, locus YOR316C, strain cot1, active compounds read low 1.02 | S. cerevisiae deletion strains, locus YPL051W, strain arl3, active compounds read low 1.02 | S. cerevisiae deletion strains, locus YPL055C, strain LGE1, active compounds read low 1 | S. cerevisiae deletion strains, locus YPL078C, strain atp4, active compounds read low 1.01 | S. cerevisiae deletion strains, locus YPL106C, strain sse1, active compounds read low 0.981 | S. cerevisiae deletion strains, locus YPL240C, strain hsp82, active compounds read low 1.01 | S. cerevisiae deletion strains, locus YPL241C, strain CIN2, active compounds read low 1 | S. cerevisiae deletion strains, locus YPL256C, strain CLN2, active compounds read low 0.967 | S. cerevisiae deletion strains, locus YPR119W, strain clb2, active compounds read low 1.03 | S. cerevisiae deletion strains, locus YPR141C, strain kar3, active compounds read low 1.04 | S. cerevisiae deletion strains, locus YPR163C, strain tif3, active compounds read low 1.02 | S. cerevisiae deletion strains, locus YPR167C, strain met16, active compounds read low 1.02 | S. cerevisiae deletion strains, strain wtn01, active compounds read low 1.02 | S. cerevisiae strains, strain wild type, active compounds read low 1.01
